“And” between values parts separate entries of the source, which are not always exact repeats. Equal values may be shown once. In all, about 16,000 compounds went through this assay and about 4,000 (25%) were called active. Inconclusive results (about 26%) are left out. Calls come from the whole dose curve; as a rule, active = well fitted curve in the direction sought with a large enough effect; inconclusive = small, poorly fitted or top-dose-only effect, or effect the other way; inactive = no such curve, though single readings can be large or run the other way. A selection follows.
What follows are molecules tested against Cytochrome P450 2C9 (Homo sapiens) (UniProt P11712) (assay: Cytochrome panel assay with activity outcomes). Conditions: recombinant CYP, pro-luciferin dealkylation, luminescence, p450-cyp2c9; series mostly up to 57.1 µM.
% is set by controls: 0 for no effect and ±100 for the full control effect.

Chain of Cytochrome P450 2C9 (Homo sapiens) (P11712 whole entry, looked up): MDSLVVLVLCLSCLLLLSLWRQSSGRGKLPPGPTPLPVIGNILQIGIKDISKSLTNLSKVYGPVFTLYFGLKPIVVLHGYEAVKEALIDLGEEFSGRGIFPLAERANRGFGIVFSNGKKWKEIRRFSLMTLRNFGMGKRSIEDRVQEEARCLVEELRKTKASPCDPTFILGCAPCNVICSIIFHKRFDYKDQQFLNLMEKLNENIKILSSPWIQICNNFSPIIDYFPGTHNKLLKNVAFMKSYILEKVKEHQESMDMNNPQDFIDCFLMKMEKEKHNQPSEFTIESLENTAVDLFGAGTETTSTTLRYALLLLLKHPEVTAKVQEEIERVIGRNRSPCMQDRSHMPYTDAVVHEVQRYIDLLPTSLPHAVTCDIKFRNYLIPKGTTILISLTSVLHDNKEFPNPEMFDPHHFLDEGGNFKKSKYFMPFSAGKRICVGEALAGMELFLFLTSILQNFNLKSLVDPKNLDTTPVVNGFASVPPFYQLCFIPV

activity, negative = inhibition, inactive:
O=C(O)/C=C\C(=O)Nc1ccc2c(c1)C(=O)c1cc(F)ccc1-2 -23.6% [at 11.4 µM], NC(=O)[C@@H]1CCCN1Cc1ccc2c(c1)OCO2 -2.9% [at 11.4 µM], Cc1cccc(CNc2cc(-c3ccccc3CN(C)C)ncn2)c1 -2.61% [at 2.29 µM], Cc1ccccc1-c1cncnc1Nc1ccc(F)cc1 -14.2% [at 2.29 µM], CCCCn1cnc2c(c(CC#N)nn2-c2ccccc2)c1=N -11.5% [at 11.4 µM], O=C(O)C[C@H](S)C(=O)O 10.9% [at 11.4 µM], CC(C)(C)c1ccc(NS(=O)(=O)c2ccc(N)cc2)cc1 -10.7% [at 11.4 µM], COc1cc2c(cc1OC)C(CCN)=NCC2 -3.31% [at 11.4 µM], CNc1nc(-c2cccc(C#N)c2)nc2ccccc12 -18.8% [at 2.29 µM], CC(=O)NCCNc1cc(-c2ccccc2CN(C)C)ncn1 10% [at 2.29 µM], CC(=O)NCCNc1nc(-c2ccccc2Cl)nc2ccccc12 15.4% [at 2.29 µM], O=c1n(-c2ccccc2)c(=O)n2n1CC[C@H]1/C(=N\OC[C@@H](O)COCc3ccco3)[C@H]3O[C@@H]3[C@@H](O)[C@@H]12 19.1% [at 11.4 µM] and 17% [at 11.4 µM]

AC50, active:
CC(C(=O)NC1CCCC1)N(C(=O)c1snc(C(N)=O)c1N)c1ccc2c(c1)OCCO2 (stereo unspecified) 12.6 µM, Cc1ccc(SC(C)C(=O)NCc2cccnc2)cc1 (stereo unspecified) 8.91 µM, CCCC1(C)Nc2ccccc2-c2nc3ccccc3n21 (stereo unspecified) 3.98 µM, O=C(CN(Cc1ccco1)C(=O)c1cccc(Cl)c1)Nc1c(Cl)cc(Cl)cc1Cl 11.2 µM, COC(=O)c1c(C)oc2ccc(N(C(=O)c3ccncc3)S(=O)(=O)c3ccccc3)cc12 2.51 µM, N#Cc1ccccc1Sc1ccccc1N 5.01 µM, O=c1nc(N2CCOCC2)ccn1-c1nc(-c2ccccc2)oc1-c1ccccc1 4.47 µM, Cc1cc(NC(=O)c2ccc(S(=O)(=O)Nc3ccccc3)cc2)no1 2.24 µM, O=[N+]([O-])c1ccc(/C=N/n2c(COc3ccccc3)n[nH]c2=S)cc1 2.82 µM, COC(=O)[C@@]1(Cc2ccc(OC)cc2)[C@@H]2C(=CC(=O)[C@H]2CC(=O)C(=O)N2CCCC2)CN1C(=O)c1ccccc1 10 µM, CC(c1ccc(Cl)cc1)n1c(-c2ccc3ccccc3n2)n[nH]c1=S (stereo unspecified) 2.51 µM, Cn1c(-c2sccc2OCc2ccccc2)n[nH]c1=S 11.2 µM, COc1ccc(-c2n[nH]c(C)c2-c2ccc(Cl)cc2)c(O)c1 10 µM, Cc1ccc(Sc2nc(C)cc(C)c2S(C)(=O)=O)cc1 3.55 µM, CCOc1ccc(-c2cc(CCCC(=O)Nc3cc(OC)ccc3OC)no2)cc1 2.24 µM, COc1ccc(Oc2ncc3nc(-c4cccs4)c(=O)n(Cc4cccc(OC)c4)c3n2)cc1 1 µM, CC(=O)Nc1c2c3c(cccc3n(C)c1=O)C(=O)c1ccccc1-2 15.8 µM, CC(NC(=O)c1ccccc1)c1nc2ccccc2n1Cc1ccccc1F (stereo unspecified) 5.62 µM, Cc1nc(C(=O)Nc2ccc(Cl)cc2Cl)nn1-c1cc(OC(C)C)c(Cl)cc1Cl 2.51 µM

AC50, inactive:
C/C=C\C[C@H](C)[C@H](O)[C@H]1C(=O)N[C@@H](CC)C(=O)N(C)CC(=O)N(C)[C@@H](CC(C)C)C(=O)N[C@@H](C(C)C)C(=O)N(C)[C@@H](CC(C)C)C(=O)N[C@@H](C)C(=O)N[C@@H](C)C(=O)N(C)[C@@H](CC(C)C)C(=O)N(C)[C@@H](CC(C)C)C(=O)N(C)[C@@H](C(C)C)C(=O)N1C, Cn1c(-c2ccc3c(c2)OCO3)cc(=O)c2ccccc21, Cc1ccc(-n2c3c(c(=O)[nH]c2=O)C(NS(=O)(=O)c2ccc(C)cc2)(C(F)(F)F)C(=O)N3)cc1 (stereo unspecified), CCCCc1ccc2nc(NC(=O)OC)[nH]c2c1, CCOc1ccccc1NC(=O)CCC(=O)O, O=C(Nc1ccc(Cl)c(Cl)c1)N1CCC(N2CCCCC2)CC1, COc1ccccc1OCCOc1ccc(/C=C2/C(=N)N3OC(C)=CC3=NC2=O)cc1OC, COc1ccc(CC(=O)NCc2ccccn2)cc1OC, C[C@](O)(C(=O)Nc1ccc(S(=O)(=O)c2ccccc2)cc1)C(F)(F)F, O=C(c1csnn1)N1CCC2(CC1)CN(c1cccc(-c3ccccc3)c1)C2, CCOC(=O)N/N=C\c1ccc([N+](=O)[O-])o1, N#Cc1cccc(-c2nc3cnc(N4CCOCC4)nc3n(C[C@H]3CCCO3)c2=O)c1, Cc1cc(CSc2ccccc2)ccc1NC(=O)COc1ccccc1, CCC(=O)c1ccc2c(c1)N(CCCN(C)C)c1ccccc1S2, CCNc1ncc2nc(CCc3ccccc3)c(=O)n(Cc3cccc(OC)c3)c2n1, CCNc1ncc2nc(-c3ccc(Cl)cc3)c(=O)n(C)c2n1, CC(C)N1CCC(=NNC(=O)c2ccc(Br)o2)CC1, Cc1cccc(C(=O)NNC(=O)C2CCCO2)c1 (stereo unspecified), Cc1cccc(C)c1OC[C@@H](N)C(C)C, Cc1cc(C)n(-c2nc(NC(C)C)nc(NC(C)C)n2)n1, CCCCC(=O)Nc1nnc(SCC(=O)NC2CCCC2)s1, CN(C)c1ccc(O)c2c1C[C@H]1C[C@H]3[C@@H](N(C)C)C(=O)C(C(N)=O)=C(O)[C@]3(O)C(=O)C1=C2O, Cc1ccc(CONC(=O)/N=C/N(C)C)cc1, Cn1cnc2c(NC3CCCC3)ncnc21, COc1ccc(NC(=O)N2CCCC3(CCN(C(=O)c4ccco4)CC3)C2)cc1

Source: PubChem BioAssay AID1851 (National Center for Advancing Translational Sciences (NCATS), 2009)
